The panel holds about 79,000 compounds, 15% with a hit somewhere; the sample as a whole holds those more often. Active and inactive are the calls of the source. Rule as the data show it: active = growth inhibition above about 70%; inactive = the rest.
Tests used:
[1] = NCI Yeast Anticancer Drug Screen. Data for the rad50 strain (AID 155);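 also: 0% = growth of vehicle-only cultures of the same strain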; settings: S. cerevisiae rad50 strain growth inhibition, hits give high values
Summary of the method: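 Inhibition values express reduced yeast growth in compound-treated cultures relative to vehicle-treated controls.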

[2] = NCI Yeast Anticancer Drug Screen. Data for the mec2-1 strain (AID 157); settings: S. cerevisiae mec2-1 strain, hits give high values
Summary of the method: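 Readout is yeast growth inhibition, normalised to vehicle-treated controls, in the mec2-1 strain exposed to compound.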

[3] = NCI Yeast Anticancer Drug Screen. Data for the sgs1 mgt1 strain (AID 161);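 also: 0% = growth of cultures given vehicle only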; settings: S. cerevisiae sgs1 mgt1 strain, hits give high values
Summary of the method: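 Yeast cells carrying a defined DNA-repair defect were exposed to test compounds. Growth inhibition was measured relative to vehicle-treated controls.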

[4] = NCI Yeast Anticancer Drug Screen. Data for the cln2 rad14 strain (AID 165);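 also: 0% = growth equal to vehicle treated cultures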; settings: S. cerevisiae cln2 rad14 strain, hits give high values
Summary of the method: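 Relative to vehicle controls, growth inhibition of compound-treated cln2 rad14 yeast was recorded.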

[5] = NCI Yeast Anticancer Drug Screen. Data for the bub3 strain (AID 167); settings: S. cerevisiae bub3 mutant strain, hits give high values
Summary of the method: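 Steps: expose the mutant yeast strain to compound; grow alongside vehicle-treated cultures; measure growth; express inhibition against the vehicle cultures.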

[6] = NCI Yeast Anticancer Drug Screen. Data for the mlh1 rad18 strain (AID 175); settings: S. cerevisiae mlh1 rad18 strain growth inhibition, hits give high values
Summary of the method: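 Test agents were incubated with a yeast strain of defined genotype (DNA damage repair defect). Inhibition of growth was derived by comparison with vehicle-exposed cultures.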

[7] = at 5.0 µM (retest, dose inferred, filed as 0.5)
[8] = at 50.0 µM (retest, dose inferred, filed as 5.0)

Measured: growth inhibition

Cc1cc(O)c(C(=O)/C=C/c2cccnc2)c(=O)[nH]1
inactive: [1]; [7] -13% | [1]; at 50.0 µM 68.9% | [2]; [7] -3% | [2]; at 50.0 µM 33.7% | [3]; [7] -5% | [4]; [7] 9% | [4]; at 50.0 µM 16.3% | [5]; [7] -16% | [6]; [7] 8%
active: [1]; [8] 79% | [2]; [8] 76% | [3]; [8] 92% | [3]; at 50.0 µM 84.8% | [4]; [8] 70% | [5]; [8] 89% | [5]; at 50.0 µM 78.8% | [6]; [8] 91% | [6]; at 50.0 µM 93%

COc1cc(CNc2nc3ccccc3nc2-c2cccs2)cc(OC)c1OC
inactive: [1]; [7] 5% | [1]; [8] 12% | [1]; at 50.0 µM 10% | [2]; [7] -13% | [2]; [8] -22% | [2]; at 50.0 µM 0.65% | [3]; [7] -1% | [3]; [8] 20% | [3]; at 50.0 µM 19.6% | [4]; [7] -12% | [4]; [8] 9% | [4]; at 50.0 µM 60% | [5]; [7] -12% | [5]; [8] -8% | [5]; at 50.0 µM 30% | [6]; [7] -17% | [6]; [8] 17% | [6]; at 50.0 µM 55.3%

CC1=C/C(=C(/c2ccc(O)c(C)c2)c2ccccc2C(=O)O)C=CC1=O
inactive: [1]; [7] -13% | [2]; [7] -3% | [3]; [7] -9% | [4]; [7] -28% | [5]; [7] -8% | [6]; [7] 6%
active: [1]; [8] 99% | [1]; at 50.0 µM 99% | [2]; [8] 99% | [2]; at 50.0 µM 99.5% | [3]; [8] 99% | [3]; at 50.0 µM 99.1% | [4]; [8] 98% | [4]; at 50.0 µM 99.1% | [5]; [8] 99% | [5]; at 50.0 µM 99.2% | [6]; [8] 99% | [6]; at 50.0 µM 99%

Oc1ccc(O)c2nc3ccccc3nc12
inactive: [1]; [7] 20% | [1]; at 50.0 µM 50.8% | [2]; [7] 3% | [2]; at 50.0 µM 33.8% | [3]; [7] 8% | [3]; at 50.0 µM 24.1% | [4]; [7] 2% | [4]; at 50.0 µM -1.85% | [5]; [7] 6% | [5]; at 50.0 µM 68.2% | [6]; [7] 24%
active: [1]; [8] 97% | [2]; [8] 97% | [3]; [8] 98% | [4]; [8] 98% | [5]; [8] 98% | [6]; [8] 97% | [6]; at 50.0 µM 76.4%

COc1ccc(Nc2nc3ccccc3s2)cc1
inactive: [1]; [7] 1% | [1]; [8] 15% | [1]; at 50.0 µM 21% | [2]; [7] -3% | [2]; [8] 0% | [2]; at 50.0 µM 35.4% | [3]; [7] 0% | [3]; [8] 35% | [3]; at 50.0 µM 38.3% | [4]; [7] -7% | [4]; [8] -14% | [4]; at 50.0 µM -66% | [5]; [7] 5% | [5]; [8] 42% | [6]; [7] 10% | [6]; [8] 15% | [6]; at 50.0 µM 58.7%
active: [5]; at 50.0 µM 85.8%

From PubChem BioAssay (NCI)
